Compound activity as filed in PubChem.
Hits are enriched below; roughly 2.8% of the tested compounds scored in any of these assays.
Pol kappa inh: DNA polymerase kappa (human) inhibition; Q9UBT6; purified Pol kappa, fluorescent DNA synthesis assay, 10 min; Potency, µM (doses to about 107 µM), for the others: at the highest dose activity, negative = inhibition, most hits filed as inhibitors; 400,000 tested, 0.53% active; AID 588579; also: potency is read from the fitted curve at half-maximal effect; % is scaled to controls: 0 for no effect and ±100 for the full control effect
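50 nM final substrate added after 15 min RT preincubation of 10 nM Pol kappa with compound; fluorescence read at 0 and 10 min.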
Pol iota inh: blocks human DNA polymerase iota activity; Potency, µM (titrated, usually from 115 µM), without a hit: at the top dose activity, negative = inhibition, usual class: inhibitors; 390,000 tested, 1% active; Pol iota fluorescent replication assay, 10 min; Q9UNA4; also: potency is read from the fitted curve at half-maximal effect
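Fluorescent replication assay read twice, at 0 min and 10 min after adding 50 nM (final) substrate. Enzyme (10 nM) and compounds were first incubated 15 min at room temperature; enzyme-free buffer wells were negative controls.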
Pol eta inh: inhibitors of human DNA polymerase eta; Q9Y253; recombinant Pol eta, fluorescent DNA replication assay; Potency, µM (highest dose often 114 µM), without a hit: at the highest dose activity change, negative = inhibition, actives largely listed as inhibitors; 390,000 tested, 1.2% active; AID 588591; also: potency is read from the fitted curve at half-maximal effect; % is scaled to controls: 0 for no effect and ±100 for the full control effect
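Pol eta at 10 nM preincubated with compounds 15 min at room temperature; reaction started with fluorescent substrate (50 nM final) and read kinetically at 0 and 10 min.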
POLB inh: DNA polymerase beta (human) inhibition | P06746 | Pol beta primer extension/strand displacement, fluorescence kinetic | Potency, µM (series often up to 114 µM), without a hit: top-dose activity change, negative = inhibition, hits mostly inhibitors | 340,000 tested, 1.3% active | AID 485314; also: potency is read from the fitted curve at half-maximal effect; % is scaled to controls: 0 for no effect and ±100 for the full control effect
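Reaction started by 50 nM substrate onto compound-treated Pol beta (10 nM, 15 min preincubation, room temperature); plates read at 0 min and 10 min. Normalized concentration-effect data fitted by four-parameter Hill equation.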
PI5P4Ka inh: inhibitors of human PI5P4K alpha | P48426 | PI5P4Kalpha enzyme, ADP-Glo luminescence, 60 min; stronger effect = lower value | max response, % | 330,000 tested, 1.2% active | AID 652105; active = max response of -50% or lower; inconclusive = between -30% and -50%; inactive = -30% or higher; also: value at the top dose of about 77 µM; % is scaled to controls: 0 for no effect and ±100 for the full control effect
Target sequence (P48426 whole entry, looked up): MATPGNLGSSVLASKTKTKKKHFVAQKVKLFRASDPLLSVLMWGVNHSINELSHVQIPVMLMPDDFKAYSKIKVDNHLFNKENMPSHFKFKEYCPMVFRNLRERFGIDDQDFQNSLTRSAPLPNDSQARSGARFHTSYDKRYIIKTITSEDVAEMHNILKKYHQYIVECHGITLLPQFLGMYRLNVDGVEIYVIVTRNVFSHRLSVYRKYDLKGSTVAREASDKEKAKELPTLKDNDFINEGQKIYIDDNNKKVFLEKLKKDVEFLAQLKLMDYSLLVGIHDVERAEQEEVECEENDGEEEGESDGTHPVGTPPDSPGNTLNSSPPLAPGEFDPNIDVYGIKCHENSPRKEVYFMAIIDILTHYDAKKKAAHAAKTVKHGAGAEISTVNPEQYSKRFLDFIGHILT
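Controls without substrate or without enzyme flank wells where PI5P4Kalpha converts substrate using 5 microM ATP (final). Incubation lasts 60 minutes at room temperature; ADP formed is read by ADP-Glo luminescence.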
PI4K2A inh: blocks human PI4K2A kinase activity. Q9BTU6. purified PI4K2A, ADP-Glo luminescence, 1 h; stronger effect = lower value. activity change, negative = inhibition, % at 76.9 µM. 420,000 tested, 0.13% active. AID 1346378; in the data active = activity change below about -50%; inconclusive = mostly about -30% to -49%;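 also: -100% = wells without enzyme as full effect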
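ADP-Glo luminescence measured ADP generated by PI4K2A enzyme (4 ug/mL before mixing) with 1.2 mM PI substrate (pre-mix) and 300 microM ATP (pre-mix). Tris pH7.5 buffer with MgCl2, Triton X-100; 1 h reaction at ambient temperature.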
Starred values were filed as active, the others as inactive; ? = inconclusive; · = no result shown; [ ] = another dose, or the depositor's remark. Unless noted, calls follow the shape of the dose curve; as a rule, active = well fitted inhibition curve with a large enough effect; inconclusive = small, poorly fitted or top-dose-only effect, or another doubt; inactive = no such curve, though single readings can be large or run the other way.

SMILES	Pol kappa inh	Pol iota inh	Pol eta inh	POLB inh	PI5P4Ka inh	PI4K2A inh
O=C(NCc1ccccc1Cl)C(=O)NCC(c1cccs1)S(=O)(=O)c1cccs1 (stereo not drawn)	-11%[60.1 µM]	32%	-17%	3%	·	2
CCOc1ccc(NC(=O)CN2CCCN(Cc3cc(C)ccc3C)S2(=O)=O)cc1	?	89µM*	-11%	-19%	·	-3
Cc1nn(CC(=O)NCc2cccc(F)c2)c(=O)c2cccn12	89µM*	?	-15%	0%	-2	-1
O=C(c1ccco1)N1CCc2ccccc21	0%	18%	2%	1%	3	-4
CSC1=C(C#N)C2(CCCCC2)C(C(=O)Nc2ccccc2)=C(C)N1	0%	-30%	-9%	·	3	10
CCCC1=Nc2cc(C(=O)NC(C)c3ccccc3)ccc2Sc2ccc(C)cc21 (stereo not drawn)	?	89µM*	-10%	-14%	·	-6
O=C(COc1ccccc1C(=O)OCC(=O)N1CCOCC1)Nc1ccc(Br)cc1	-8%	?	·	·	·	·
COc1ccc(N2CSC3=C(C#N)C(c4cc(OC)c(OC)cc4OC)CC(=O)N3C2)c(OC)c1 (stereo not drawn)	-12%	?	-2%	2%	?	-13
O=C1C2CCCCC2C(=O)N1c1cccc(OS(=O)(=O)c2ccccc2)c1 (stereo not drawn)	-1%	24%	-8%	10%	-1	-1
CC(=O)Nc1cccc(NC(=O)CSc2ccc(-c3ccccn3)nn2)c1	-20%	49%	13%	25µM*	-5	-3
O=C(Nc1cccc2c(=O)[nH][nH]c(=O)c12)c1ccc([N+](=O)[O-])cc1	·	·	·	·	-65*	-10
O=S(=O)(c1ccccc1)N1CCN(S(=O)(=O)c2ccccc2)CC1	-35%	-40%	·	·	·	·
CC(C)[C@H](NC(=O)[C@H](CCCCN)NC(=O)[C@@H](NC(=O)[C@@H]1CCCN1C(=O)[C@H](CCCN=C(N)N)NC(=O)[C@H](CCCN=C(N)N)NC(=O)[C@H](CCCCN)NC(=O)[C@H](CCCCN)NC(=O)CNC(=O)[C@@H](NC(=O)[C@@H]1CCCN1C(=O)[C@@H](N)CCCCN)C(C)C)C(C)C)C(=O)N[C@@H](Cc1ccc(O)cc1)C(=O)N1CCC[C@H]1C(=O)O	13%[60.1 µM]	·	·	·	·	·
CC(=O)Nc1ccn(C2OC(C(COC(C)=O)NC(=O)C(Cc3ccccc3)NC(=O)OC(C)(C)C)C(OC(C)=O)C2OC(C)=O)c(=O)n1 (stereo not drawn)	-3%	11%	·	·	·	·
Nc1nc(N)c2c(OCc3ccc(C(F)(F)F)cc3)cccc2n1	-3%	17%	·	·	·	·
O=c1oc2cc(O)ccc2c2oc3cc(O)ccc3c12	?	?	?	35µM*	?	-6
COc1ccc(C(=O)CCC(=O)Nc2cc(Cl)c(O)c(Cl)c2)cc1	?	45µM*	22µM*	28µM*	-77*	-2
O=C1C2C3C=CC(C3)C2C(=O)N1CNc1ccc(O)cc1 (stereo not drawn)	·	·	·	40µM*	·	·
CC(Oc1ccccc1)C(=O)Nc1ccc(C(=O)OCc2cc(=O)n3nc(C(C)C)sc3n2)cc1 (stereo not drawn)	-10%[60.1 µM]	11%	-7%	1%	·	2
O=P(O)(O)CP(=O)(O)O	1%[19.4 µM]	·	·	3%	·	·
Oc1cc(Nc2ccccc2)cc2cccnc12	-28%	21%	-4%	·	·	-1
CC(=O)c1cc(C)c(OCc2cn(CC(=O)c3ccc(O)cc3)nn2)c(C)c1	-15%	7.9µM*	-11%	·	-5	-23
CCOc1ccccc1NS(=O)(=O)c1cn(C)nc1C	-3%	89µM*	-16%	-9%	15	1
CC(/C=N/n1c(-c2ccc(Cl)cc2)n[nH]c1=S)=C\c1ccco1	?	?	18µM*	?	?	-5
Cc1ccc(NC(=O)Nc2ccc3c(c2)N(C)C(=O)CS3)nc1	-2%	89µM*	-29%	?	·	-4
O[C@H]1CN(Cc2cccs2)[C@@H](c2ccccc2)C[C@@H]1n1cc(C2CC2)nn1	·	·	-10%	·	-1	2
Clc1ccc(/C=N/Nc2ncnc3nc[nH]c23)cc1	-20%	-9%	4%	-19%	-26	-11
O=C(CSCCSCC(=O)c1ccco1)c1ccco1	·	·	·	28µM*	·	·
